Measurements from PubChem BioAssay AID1240 (Sanford-Burnham Center for Chemical Genomics, 2008).
In all, about 50,000 compounds went through this assay and about 800 (1.6%) showed an effect of 50% or more. Many of the other results were omitted from the sample, so strong results are more common in it than they were.

Each compound was assayed against Bcl-2-like protein 10 (Homo sapiens) (UniProt Q9HD36) (assay: Phenotype converters, Bcl-B/TR3 peptide binding displacement, primary biochemical FP (AID 1240;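 further: 0% = Bcl-B with tracer peptide and DMSO and 100% = tracer peptide lacking Bcl-B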)). Conditions: GST-Bcl-B / FITC-TR3 peptide fluorescence polarization; stronger effect = higher value; compound at 3.75 mg/L.
Bcl-2-like protein 10 (Homo sapiens), sequence (Q9HD36 whole entry, looked up): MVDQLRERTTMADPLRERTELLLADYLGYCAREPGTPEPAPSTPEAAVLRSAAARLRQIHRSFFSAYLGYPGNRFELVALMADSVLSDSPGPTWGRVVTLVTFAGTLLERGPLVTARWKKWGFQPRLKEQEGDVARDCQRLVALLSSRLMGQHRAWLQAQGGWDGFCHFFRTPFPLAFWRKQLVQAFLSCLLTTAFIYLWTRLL

| SMILES | displacement [%] |
| --- | --- |
| COC(=O)Cn1cc(/C=C2\C(=O)NC(=O)N(c3cccc(F)c3)C2=O)c2ccccc21 | 35.8 |
| CCOc1ccccc1C=Nc1ccccc1C(=O)Nc1ccccc1 | -7.9 |
| COC(=O)CN1C(=O)/C(=C\c2cccc(O)c2)SC1=S | 0 |
| CC(NC(=O)c1ccc(F)cc1)C1CC1 (stereo not given) | 4.6 |
| Cc1cc(=O)n2cc(Br)ccc2n1 | 0.1 |
| O=[N+]([O-])c1ccccc1C=Nc1cc2c(cc1Br)OCCO2 | -4.8 |
| CCOc1ccc(Br)cc1/C=N\NC(=O)c1cc(C)[nH]n1 | -2.6 |
| N/C(=N\c1nc2ccccc2o1)NC(=O)c1ccc(F)cc1 | 1.4 |
| CCOc1cccc(-c2cc(C(=O)N3CCN(C)CC3)c3ccccc3n2)c1 | -5.5 |
| CC(=O)c1ccc(NC(=O)c2ccoc2C)cc1 | 94 |
| COc1ccc(/C(N)=N/OC(=O)c2ccc(C)cc2)cc1 | -20.8 |
| COc1ccc(C=C2C(=O)c3ccccc3C2=O)c(OC)c1 | 181 |
| COc1ccc(C2C(C(C)=O)=C(Nc3ccccc3)CC(C)(O)C2C(C)=O)cc1 (stereo not given) | 1.4 |
| O=C(Nc1cc(-c2nc3ccccc3s2)ccc1Cl)c1ccc([N+](=O)[O-])cc1 | 90.8 |
| Cc1cc(C=C2C(=O)NC(=S)NC2=O)c(C)n1-c1cccc(Cl)c1 | 107 |
| CC(=O)NC1=NC(=O)/C(=C\c2ccccc2F)S1 | 107 |
| CCOC(=O)C1=C(O)/C(=C/c2ccc(Cl)cc2)SC1=Nc1ccc(C)cc1 | 5.9 |
| CCCCOc1cc2oc(=O)c(CC)c(C)c2cc1CC | 0.2 |
| CC(=O)Nc1ccc(Nc2nc3ccccc3nc2NS(=O)(=O)c2ccc(Cl)cc2)cc1 | -12.5 |
| CCN1C(=O)/C(=C\c2cn(CCOc3ccccc3)c3ccccc23)SC1=S | 20.9 |
| CCOc1ccc(Br)cc1/C=C(\C#N)c1nc2ccc(C)cc2[nH]1 | 72.9 |
| Cc1ccc2oc(-c3cc(N)ccc3O)nc2c1 | 5.4 |
| COC(=O)CN1C(=O)/C(=C/c2cc(OC)ccc2OC)SC1=S | -14.6 |
| Cc1cccc(N2CCN(C3=NC(=O)/C(=C/c4ccc(-c5cccc([N+](=O)[O-])c5)o4)S3)CC2)c1 | 9.8 |
| COc1cccc(OC)c1C(=O)Nc1ccc(C(=O)Oc2ccccc2)c(O)c1 | -9.1 |
| C=CCn1c(Cc2ccccc2)n[nH]c1=S | -5.1 |
| COc1ccc(C2C(C(C)=O)=C(O)C(=O)N2c2nc3ccccc3s2)cc1OC (stereo not given) | -10.4 |
| O=C(N/N=C/c1cccnc1)c1cc(-c2ccc3ccccc3c2)n[nH]1 | -3.8 |

| SMILES | displacement [%] |
| --- | --- |
| COc1ccccc1C1CC(c2ccc(F)cc2)=NN1c1ccccc1 (stereo not given) | 5.4 |
| CCOc1ccc(C(=O)N(C(=O)c2ccc(OCC)cc2)c2ncccc2C)cc1 | -0.9 |
| N#C/C(=C/c1ccc(Cl)cc1)C(=O)Nc1ccc(O)cc1 | 7.1 |
| COC(=O)C1=NN(C(C)=O)C(O)(c2ccccc2)C1 (stereo not given) | 2.1 |
| COc1ccc(CCNC(=O)/C=C\c2ccccc2)cc1OC | 6.7 |
| O=C(O)/C=C\C(=O)Nc1ccc(C(=O)c2ccccc2)cc1 | 3.2 |
| C=CCc1ccccc1OCCOc1cccc(/C=c2\sc3nc4ccccc4n3c2=O)c1 | 13.4 |
| Cc1ccc2c(c1)NC(c1ccccc1)C1=C(CC(C)(C)CC1=O)N2 (stereo not given) | -3.1 |
| CC1CCCN(Cc2c(O)ccc3cc(-c4nc5ccccc5[nH]4)c(=O)oc23)C1 (stereo not given) | 106 |
| CCOC(=O)C1=C(O)/C(=C/c2ccc(Br)cc2)SC1=Nc1ccc([N+](=O)[O-])cc1 | 15 |
| O=C(COc1ccc(Cl)cc1Cl)N1CCN(C(=O)COc2ccc(Cl)cc2Cl)CC1 | 2 |
| Cc1cc(Nc2ccc3c(c2)n(C)c(=O)n3C)n2c(nc3ccccc32)c1C#N | 22.5 |
| N#Cc1c(-c2ccc(F)cc2)c(C#N)c2nc3ccccc3n2c1N | -8 |
| COc1ccc2c(c1OC)C(=O)OC2Nc1cccc(F)c1 (stereo not given) | -0.4 |
| CCOC(=O)C1=C(N)Oc2ccc3ccccc3c2C1c1ccc(Cl)cc1 (stereo not given) | -10.4 |
| CCN(CC)c1ccc(/C=C2N=C(/C=C/c3ccccc3)OC/2=O)cc1 | -28 |
| O=C1/C(=C/c2cn(-c3ccccc3)nc2-c2cccs2)SC(=S)N1C1CCS(=O)(=O)C1 (stereo not given) | 100 |
| O=C(O)c1ccccc1S(=O)CCO (stereo not given) | 6.8 |
| Cc1sc2ncn(/N=C/C=C3\N(C)c4ccccc4C3(C)C)c(=O)c2c1C | 75.7 |
| COc1cc(/C=C2/SC(=S)N(Cc3ccccc3)C2=O)cc(Cl)c1OCc1ccccc1 | 12.4 |
| CCc1ccccc1N1C(=O)/C(=C/c2cc(C)n(C)c2C)C(=O)NC1=S | 8.1 |
| CCOC(=O)c1c(NC(=O)COc2c(C)cc(C)cc2C)sc(C(=O)Nc2ccccc2)c1C | 13.1 |
| CCCCOC(=O)Nc1ccc(S(=O)(=O)Nc2cc(C)ccc2C)cc1 | 7.1 |
| Cc1ccc(C(=O)NC(NC(=S)Nc2ccccc2Cl)C(Cl)(Cl)Cl)cc1 (stereo not given) | -10.7 |
| CCOc1ccc(C(=O)Nc2cccc(-c3nc4cc(C)ccc4o3)c2C)cc1 | 17.4 |
| O=C(Nc1ccc([N+](=O)[O-])cn1)c1cc(-c2ccc(Cl)c(Cl)c2)nc2ccccc12 | 52.4 |
| N#CC(C#N)=Cc1ccc(-c2cc(Cl)ccc2Cl)o1 | 93.5 |
